Laboratory results published in the supplement of paper PMC12645437, “Orthogonal IMiD-Degron Pairs Induce Selective Protein Degradation in Cells” (ACS Chemical Biology, 2025).
The full ranking holds about 8,300 sequences; the median of “log2 fold change of degron read counts, EGFP-low vs EGFP+ sorted cells (limma voom), compound-induced degradation” is about -1.1, and the highest 2% start at about 3.2. The list comes from a sample in which the highest values are over-represented; it also holds similar and randomly drawn sequences.

Biological target: T1, CRBN, Q96SW2
T1 chain: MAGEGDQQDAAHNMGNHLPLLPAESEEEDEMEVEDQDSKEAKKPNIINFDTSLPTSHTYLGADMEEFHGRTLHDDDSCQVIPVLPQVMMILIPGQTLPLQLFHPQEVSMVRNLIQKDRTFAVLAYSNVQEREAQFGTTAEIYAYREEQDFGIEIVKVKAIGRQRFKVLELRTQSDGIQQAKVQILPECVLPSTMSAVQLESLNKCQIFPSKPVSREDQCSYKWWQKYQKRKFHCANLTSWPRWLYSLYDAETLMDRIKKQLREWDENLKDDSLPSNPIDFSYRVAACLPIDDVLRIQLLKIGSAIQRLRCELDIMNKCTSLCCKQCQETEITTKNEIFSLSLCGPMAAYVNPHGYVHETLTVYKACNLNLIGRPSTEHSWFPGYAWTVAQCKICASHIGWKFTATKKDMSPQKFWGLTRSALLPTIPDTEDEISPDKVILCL
Experiment: log2 fold change of degron read counts, EGFP-low vs EGFP+ sorted cells (limma voom), compound-induced degradation; higher = more compound-induced degradation of the degron-EGFP fusion; degrons are variants of IKZF1/3 zinc finger 2; compound dose not given here
Details: Jurkat, 18 h
Experimental: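 Pooled library of 8380 IKZF3 ZF2 degron mutants (positions 146-167 varied within the IKZF3 130-189 degron; only the varied core is printed, flanks not printed) fused to EGFP with IRES-mCherry, lentivirally expressed in Jurkat cells. mCherry+ cells were treated with one IMiD compound for 18 h (dose not stated) and FACS-sorted into EGFP-low and EGFP+ populations. Degron sequences were counted by NGS, and log2FC (EGFP-low vs EGFP+) was estimated by limma voom over 3 biological replicates.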

[1] = compound: compound 19 (5-tert-butyl-thalidomide)
[2] = compound: compound 22 (5-morpholino-thalidomide)
[3] = compound: compound 33 (diphenyl IMiD analogue)
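Further: pooled lentiviral library of zinc finger degron-EGFP fusions in mCherry-positive Jurkat cells, FACS-sorted after compound exposure, with degron abundance counted by next-generation sequencing.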

Row | Sequence | log2 fold change of degron read counts [1] | log2 fold change of degron read counts [2] | log2 fold change of degron read counts [3] | log2 fold change of degron read counts (compound: thalidomide)
1 | FACPVCGAMFTQKGNLLRHIKL [46F_47A_49P_50V_52G_53A_54M_55F_67L_, Q9UKT9] | 2.83 | 0.812 | 0.601 | -0.0754
2 | FGCPVCGAMFTQKGNLLRHIKL [46F_47G_49P_50V_52G_53A_54M_55F_67L_, Q9UKT9] | 3.86 | 2.08 | 2.22 | 0.29
3 | FNCPVCGAMFTQKGNLLRHIKL [46F_47N_49P_50V_52G_53A_54M_55F_67L_, Q9UKT9] | 0.95 | -0.0712 | 0.173 | 0.109
4 | FQCPVCGAMFTQKGNLLRHIKL [46F_47Q_49P_50V_52G_53A_54M_55F_67L_, Q9UKT9] | -0.606 | 2.26 | 2.34 | 3.58
5 | FSCPVCGAMFTQKGNLLRHIKL [46F_47S_49P_50V_52G_53A_54M_55F_67L_, Q9UKT9] | 1.68 | 0.847 | 1.55 | 0.449
6 | FVCPVCGAMFTQKGNLLRHIKL [46F_47V_49P_50V_52G_53A_54M_55F_67L_, Q9UKT9] | -0.83 | 1.28 | 1.78 | 1.71
7 | LHCNQCGFRCTQKGNLLRHIKL [46L_47H_49N_50Q_52G_53F_54R_55C_67L_, Q9UKT9] | -1.15 | -1.7 | -1.52 | -1.61
8 | FRCPICGHQFTQKGNLLRHIKL [46F_47R_49P_50I_52G_53H_54Q_55F_67L_, Q9UKT9] | -2.97 | -2.88 | -2.09 | -1.65
9 | FNCEICGRGFTQKGNLLRHIKL [46F_47N_49E_50I_52G_53R_54G_55F_67L_, Q9UKT9] | -0.684 | -2.34 | -2.3 | -2.43
10 | FICDVCGADFTQKGNLLRHIKL [46F_47I_49D_50V_52G_53A_54D_55F_67L_, Q9UKT9] | -3.13 | -2.03 | -2.05 | -2.17
11 | FTCEICGRSFTQKGNLLRHIKL [46F_47T_49E_50I_52G_53R_54S_55F_67L_, Q9UKT9] | -2.68 | -1.98 | -1.23 | -0.866
12 | FVCNICGAAFTQKGNLLRHIKL [46F_47V_49N_50I_52G_53A_54A_55F_67L_, Q9UKT9] | -0.113 | 1.76 | 1.87 | 2.31
13 | LVCNQCGFDCTQKGNLLRHIKL [46L_47V_49N_50Q_52G_53F_54D_55C_67L_, Q9UKT9] | -2.99 | -3.3 | -2.89 | -2.71
14 | LTCNQCGFFCTQKGNLLRHIKL [46L_47T_49N_50Q_52G_53F_54F_55C_67L_, Q9UKT9] | -1.72 | -1.87 | -2.06 | -1.27
15 | FKCEVCGAEFTQKGNLLRHIKL [46F_47K_49E_50V_52G_53A_54E_55F_67L_, Q9UKT9] | -1.42 | -2.94 | -2.99 | -1.02
16 | FYCEVCGAEFTQKGNLLRHIKL [46F_47Y_49E_50V_52G_53A_54E_55F_67L_, Q9UKT9] | 3.4 | 2.95 | 2.08 | 0.0761
17 | FQCPVCGAEFTQKGNLLRHIKL [46F_47Q_49P_50V_52G_53A_54E_55F_67L_, Q9UKT9] | 0.475 | 1.57 | 2.3 | 3.76
18 | FSCPVCGAEFTQKGNLLRHIKL [46F_47S_49P_50V_52G_53A_54E_55F_67L_, Q9UKT9] | 1.12 | 0.204 | 1.45 | 0.472
19 | FNCEVCGAEFTQKGNLLRHIKL [46F_47N_49E_50V_52G_53A_54E_55F_67L_, Q9UKT9] | 0.9 | -1.18 | -1.23 | -0.895
20 | FVCPVCGAEFTQKGNLLRHIKL [46F_47V_49P_50V_52G_53A_54E_55F_67L_, Q9UKT9] | -0.775 | 1.8 | 1.37 | 2.53
21 | FQCEVCGAEFTQKGNLLRHIKL [46F_47Q_49E_50V_52G_53A_54E_55F_67L_, Q9UKT9] | 0.65 | 0.856 | 1.61 | 3.7
22 | FFCEVCGAEFTQKGNLLRHIKL [46F_47F_49E_50V_52G_53A_54E_55F_67L_, Q9UKT9] | 3.01 | 3.05 | 0.82 | 0.898
23 | FTCEVCGAEFTQKGNLLRHIKL [46F_47T_49E_50V_52G_53A_54E_55F_67L_, Q9UKT9] | -0.301 | 1.19 | 0.247 | 1.9
24 | FWCPICGHQFTQKGNLLRHIKL [46F_47W_49P_50I_52G_53H_54Q_55F_67L_, Q9UKT9] | -1.19 | 0.164 | -0.157 | -0.942
25 | FHCNVCGALFTQKGNLLRHIKL [46F_47H_49N_50V_52G_53A_54L_55F_67L_, Q9UKT9] | -1.06 | -1.21 | -0.823 | -1.55
26 | LTCEICGFDCTQKGNLLRHIKL [46L_47T_49E_50I_52G_53F_54D_55C_67L_, Q9UKT9] | -3.24 | -2.7 | -2.79 | -2.46
27 | LLCNQCGFACTQKGNLLRHIKL [46L_47L_49N_50Q_52G_53F_54A_55C_67L_, Q9UKT9] | -2.26 | -2.6 | -2.27 | -1.53
28 | FVCNQCGATFTQKGNLLRHIKL [46F_47V_49N_50Q_52G_53A_54T_55F_67L_, Q9UKT9] | -2.74 | -1.56 | -1.1 | -1.67
